{"source": "PubChem BioAssay AID2216", "about": "(Broad Institute, 2009)", "note": "“And” between values parts separate entries of the source, which are not always exact repeats. Equal entries are not always repeated. The whole screen tested about 300,000 compounds, of which about 3,300 (1.1%) were called active. Not shown: some 6% with an inconclusive outcome. The sample as a whole holds a higher share of actives than the screen did. A number with no mark means an inactive call.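 Rule for the calls: active = more than half of the replicate wells show a fall in the fluorescence ratio signal beyond about 16% (limit read from the data, passing the limit was not always enough); inconclusive = exactly half of the replicate wells pass the set limit; inactive = fewer than half of replicates pass the limit.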", "data": [{"tested_on": "Ran GTPase (GTP-bound) - importin-beta complex", "assay": "inhibitors of RanGTP-importin-beta interaction, primary screen, biochemical, FRET, CFP-Ran, YFP-importin-beta, homogeneous (AID 2216);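 note: 0% = DMSO wells and 100% = Ran loaded with GDP instead of GTP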", "conditions": "cell-free CFP-Ran/YFP-importin-beta FRET ratio; stronger effect = higher value; concentration not given here", "values": [{"compound": "Cc1ccc(C(=O)CN2C(=O)NC3(CCc4ccccc43)C2=O)c(C)c1", "note": "(configuration not stated)", "inhibition": "-0.128%"}, {"compound": "CCCNC(=O)c1c(N)n(-c2ccc(S(N)(=O)=O)cc2)c2nc3ccccc3nc12", "inhibition": "12.3%"}, {"compound": "CCC(C)N(C(=O)COC(=O)c1nc(Cl)ccc1Cl)C1CCS(=O)(=O)C1", "note": "(configuration not stated)", "inhibition": "7.73%"}, {"compound": "Cc1cc(C)c2nc3nc(C)cc(C)c3c(N)c2c1", "inhibition": "123% (active)"}, {"compound": "O=C(CCCN=C1NS(=O)(=O)c2ccccc21)OCC(=O)c1ccc(F)c(F)c1", "inhibition": "3.32%"}, {"compound": "CCOC(=O)C1(Cc2cccc(OC)c2)CCN(C(C)COC)CC1", "note": "(configuration not stated)", "inhibition": "7.78%"}, {"compound": "CCCCN(C(=O)c1ccc(S(=O)(=O)N2CCOCC2)cc1)C1CCS(=O)(=O)C1", "note": "(configuration not stated)", "inhibition": "-4.84%"}, {"compound": "Cc1cc(Nc2ccccc2)n(C(=O)c2ccc(N)cc2)n1", "inhibition": "11.7%"}, {"compound": "CC(=O)c1ccc(-c2ccc(Cn3c(C)nc4cc(N)c(C)nc43)cc2)cc1", "inhibition": "27.1% (active)"}, {"compound": "O=C(c1ccc(F)c(S(=O)(=O)N2CCOCC2)c1)N(CCc1ccccc1)Cc1ccccc1", "inhibition": "7.49%"}, {"compound": "CCCCn1c(N)c(N(CC(C)C)C(=O)c2cccc(S(=O)(=O)N3CC(C)OC(C)C3)c2)c(=O)[nH]c1=O", "note": "(configuration not stated)", "inhibition": "-2.71%"}, {"compound": "Cn1c(SCC(=O)c2ccccc2)ncc(C(=O)Nc2ccc(F)cc2)c1=O", "inhibition": "0.558%"}, {"compound": "COc1ccc(Cc2nnc(NC(=O)c3cc(OC)c(OC)c(OC)c3)s2)cc1OC", "inhibition": "3.23%"}, {"compound": "Cc1cc(C)c(C#N)c(N2CCC(C(N)=O)CC2)n1", "inhibition": "-1.05%"}, {"compound": "Cc1cccn2c(=O)c3cc(C(=O)NCC4CCCO4)c(=N)n(Cc4ccc(F)cc4)c3nc12", "note": "(configuration not stated)", "inhibition": "188% (active)"}, {"compound": "COc1ccc(C(CNC(=O)c2ccc(S(=O)(=O)Nc3ccccc3C)cc2)N2CCOCC2)cc1", "note": "(configuration not stated)", "inhibition": "0.862%"}, {"compound": "CCC1(c2ccccc2)NC(=O)N(CC(=O)c2ccc3c(c2)OCO3)C1=O", "note": "(configuration not stated)", "inhibition": "1.92%"}, {"compound": "CC(=O)c1cc(C#N)c(N2CCCCC2)nc1C", "inhibition": "2.36%"}, {"compound": "COc1ccc(C2CC(c3cccs3)=NN2C(=O)CCC(=O)O)cc1OC", "note": "(configuration not stated)", "inhibition": "-4.44%"}, {"compound": "COc1cccc(C(=O)c2cc3ccc(O)cc3oc2=O)c1", "inhibition": "26.4% (active)"}, {"compound": "CCCCN(C(=O)CCNC(=O)NC12CC3CC(CC(C3)C1)C2)c1c(N)n(CCCC)c(=O)[nH]c1=O", "inhibition": "0.758%"}, {"compound": "N#Cc1c(C(F)(F)F)cc(-c2ccccc2)nc1SCC(=O)N1CCOCC1", "inhibition": "3.19%"}, {"compound": "Cc1occc1C(=O)N/N=C/c1ccc(-c2cccc([N+](=O)[O-])c2)o1", "inhibition": "-1.61%"}, {"compound": "Cc1ccc(Cn2c(=N)c(S(=O)(=O)c3ccc(C)cc3)cc3c(=O)n4ccccc4nc32)cc1", "inhibition": "1.91%"}, {"compound": "COc1cc(/C=N\\Nc2ccc([N+](=O)[O-])cn2)ccc1OCC(=O)O", "inhibition": "69.7% (active)"}, {"compound": "CCN1C(=O)/C(=C2/Sc3ccccc3N2CCCS(=O)(=O)O)SC1=S", "inhibition": "43.1% (active) and 55.8% (active)"}, {"compound": "COC(=O)NNC1=CC(=O)CC(C)(C)C1", "inhibition": "2.34%"}, {"compound": "COC(=O)Cc1ccc(Oc2ncc(C(F)(F)F)cc2Cl)cc1", "inhibition": "106% (active)"}, {"compound": "COC(C/C=C/C(=O)[C@@H](C)OCc1ccccc1)OC", "inhibition": "-3.23%"}, {"compound": "CC(=O)Nc1ccc(-c2nc3ccccc3o2)cc1", "inhibition": "-2.08%"}, {"compound": "Cc1ccc(C(=O)Nc2cccc3ncccc23)cc1[N+](=O)[O-]", "inhibition": "-5.75%"}, {"compound": "COC(=O)c1ccc(S(=O)(=O)NCc2ccccc2)n1C", "inhibition": "-3.7%"}, {"compound": "O=C(CN1CCOCC1)Nc1c(-c2ccccc2)c2cc(Br)ccc2[nH]c1=O", "inhibition": "-3.33%"}, {"compound": "CCN1C(=O)[C@@H]2[C@@H](c3ccc(-c4ccccc4)cc3)N3CCCC[C@@]3(C(=O)OC)[C@@H]2C1=O", "inhibition": "-2.21%"}, {"compound": "COC(=O)C1=C(C)N(c2ccc(Br)cc2)C(=O)/C1=C\\c1ccco1", "inhibition": "5.89%"}, {"compound": "COc1ccc(N2CCN(C(=O)/C(C#N)=C/c3ccccc3)CC2)cc1", "inhibition": "-3.23%"}, {"compound": "Cc1cccc(N2CCN(C(=O)CCS(=O)(=O)c3ccc4c(c3)NC(=O)C(C)S4)CC2)c1C", "note": "(configuration not stated)", "inhibition": "1.94%"}, {"compound": "CN1CCN(c2cc(=O)n(-c3ccc(Cl)cc3)c(=O)[nH]2)CC1", "inhibition": "31.4% (active)"}, {"compound": "COc1ccc2c(c1)CCNC2Cc1ccc(OC)c(O)c1", "note": "(configuration not stated)", "inhibition": "96.2% (active)"}, {"compound": "N#Cc1c(N)sc2c1CCN(C(=O)OCc1ccccc1)C2", "inhibition": "8.85%"}, {"compound": "COc1ccc2c(c1)CCc1cn3ncc(C#N)c3nc1-2", "inhibition": "10.6%"}, {"compound": "CCN1CCN(c2ccc(S(=O)(=O)N3CCCCC3)cc2NC(=O)Cc2c(Cl)cccc2Cl)CC1", "inhibition": "1.25%"}, {"compound": "CSc1sc(C)cc1C1C(C#N)=C(N)N(c2cccnc2)C2=C1C(=O)CCC2", "note": "(configuration not stated)", "inhibition": "18.2% (active)"}, {"compound": "N#C/C(=C\\C1=C(N2CCOCC2)C(=C\\c2ccccc2)/CC1)C(=O)Nc1ccccc1F", "inhibition": "-3.91%"}, {"compound": "CC(=O)Nc1ccc(C(=O)/C=C/c2ccc[nH]2)cc1", "inhibition": "16.6% (active)"}, {"compound": "Cc1ccc(NC(=O)CN2CCc3ccccc3C2)cc1", "inhibition": "-0.397%"}, {"compound": "Cn1c2ccccc2c(=O)c2c(O)cccc21", "inhibition": "19.5% (active)"}, {"compound": "CCCCn1c(N)c(N(CC(C)C)C(=O)c2ccc(-n3c(C)ccc3C)cc2)c(=O)[nH]c1=O", "inhibition": "2.98%"}, {"compound": "COC(=O)[C@]1(C)N[C@H](c2ccc(-c3ccc(Cl)c(Cl)c3)cc2)[C@@H]2C(=O)N(C)C(=O)[C@@H]21", "inhibition": "1.99%"}, {"compound": "Cc1cc(C)c(S(=O)(=O)N2CCCC2CNC(=O)c2ccc3c(c2)OCO3)c(C)c1", "note": "(configuration not stated)", "inhibition": "4.9%"}, {"compound": "Cc1ccccc1NC(=O)NNC(=O)OC(C)(C)C", "inhibition": "3.65%"}, {"compound": "O=C(COc1ccccc1)Nc1cc2c3c(c1)CC(=O)N3CCC2", "inhibition": "0.812%"}, {"compound": "O=C(CSc1ccccn1)N1CCN(S(=O)(=O)c2ccc(Cl)cc2)CC1", "inhibition": "-1.48%"}, {"compound": "O=c1c(-c2ccccc2)coc2cc(O)ccc12", "inhibition": "-0.924%"}, {"compound": "COc1ccc(/C=C(\\C#N)C(=O)OCC(=O)N(C)C2CCS(=O)(=O)C2)cc1", "note": "(configuration not stated)", "inhibition": "1.11%"}, {"compound": "CC1CCN(c2ccc(-c3ccc(NC(=O)c4ccco4)cc3)nn2)CC1", "inhibition": "0.987%"}, {"compound": "COc1ccc(CNC(=O)C2(CC3CC(c4ccccc4)=NO3)CCN(C(=O)c3cccc(O)c3)CC2)cc1", "note": "(configuration not stated)", "inhibition": "5.15%"}, {"compound": "O=C1OC(/C=C/c2ccccc2)=NC/1=C/c1ccco1", "inhibition": "0.891%"}, {"compound": "O=C(CSc1ccc(-c2ccc(-n3cccn3)cc2)nn1)Nc1ccc([N+](=O)[O-])cc1", "inhibition": "-0.399%"}, {"compound": "O=C(N[C@@H](Cc1ccccc1)C(=O)OCc1ccccc1)c1nc[nH]c1C(=O)NC1CCNCC1", "inhibition": "1.19%"}, {"compound": "CCN(CC(=O)Nc1c(F)cccc1F)C(=O)c1ccc(-c2ccccc2)cc1", "inhibition": "-2.68%"}, {"compound": "CC(=O)Nc1ccc(Nc2c3ccccc3nc3ccccc23)cc1", "inhibition": "52.8% (active)"}]}]}
